MITF act – activators of MITF-driven TRPM1 promoter reporter, primary screen, cell-based, SK-MEL-5, luciferase, single point | activation, % at 12.5 µM | AID 588334, 2011 | 300,000 compounds, 0.75% hits | SK-MEL-5 TRPM1-promoter luciferase, 24 h; % of positive control, neutral wells = 0;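 active = mean activation of at least 80% with every replicate also reaching 80%; inconclusive = mean reaches 80% but some replicate falls short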;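 also: 0% = neutral control wells and 100% = parthenolide positive control wells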
AF4-AF9 inh – inhibitors of AF4 peptide binding to AF9, primary screen, biochemical, AlphaScreen, biotin-AF4 peptide, FLAG-AF9, single point | Protein AF-9 (Homo sapiens), P42568 | inhibition, % at 10 µM | 350,000 compounds, 0.47% hits | AID 651704, 2012;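 active = every replicate reaching a set inhibition limit, whatever the replicate mean, cut at about 25% in these data; inconclusive = mean inhibition reaches that limit but some replicates miss it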;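 also: 0% = plate neutral control median and 100% = total signal loss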
FGF22 binding – binders of human FGF22 protein, primary screen, FGF22 synaptogenesis inhibitor project, biophysical, thermal shift, single point | activity (Tm shift, normalised), % at 9.99 µM | recombinant FGF22 thermal shift, SYPRO orange fluorescence; percent of sucrose octasulfate shift, DMSO zero | AID 651658, 2012 | 340,000 compounds, 1.5% hits | Fibroblast growth factor 22 (Homo sapiens), Q9HCT0;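 active = mean Tm shift, scaled 0 neutral to 100 positive control, at about 1.3% or above, every replicate too, limit read from the data; inconclusive = no clear call, values can overlap the other calls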
Target sequence (Q9HCT0 whole entry, looked up): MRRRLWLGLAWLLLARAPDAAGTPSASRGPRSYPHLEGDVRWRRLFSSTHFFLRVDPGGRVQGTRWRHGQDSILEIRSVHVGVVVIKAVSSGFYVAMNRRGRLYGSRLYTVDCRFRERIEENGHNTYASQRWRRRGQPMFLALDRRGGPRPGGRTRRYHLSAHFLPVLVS
Wnt act – Wnt/beta-catenin pathway activators, primary screen, cell-based, plate reader, single point; Wnt/beta-catenin reporter cell assay, activator; 300,000 compounds, 1.2% hits; activation, % at 9.35 µM; in the data active = activation above about 30%, passing the limit was not always enough; inconclusive = no clear call, values can overlap the other calls;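 also: 0% = neutral control wells and 100% = positive control wells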
SMARCA2 act – SMARCA2 (BRM) function activators, primary screen, cell-based, luminescence, high throughput; MG213 cells, MMTV-luciferase reporter, dexamethasone, overnight; activation, % at 9.1 µM; 370,000 compounds, 1% hits; AID 652017, 2013; in the data active = activation above about 7.8%;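 also: 0% = vehicle wells and 100% = reference activator wells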
esBAF inh – Bmi1 luciferase reporter increase in mESCs, primary screen, esBAF inhibitor project, mouse ES cells, Bmi1 luciferase knock-in, single point; 350,000 compounds, 2% hits; reporter increase, % at 12.5 µM; 24 h; 100% = twice the neutral-well signal; in the data active = activation above about 40%; inconclusive = no clear call, values can overlap the other calls;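 also: 0% = median of the plate's neutral control wells and 100% = double that signal; a rise in the Bmi1 reporter signal indicates esBAF inhibition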
An asterisk follows results filed as active; ? = inconclusive; / = no result shown; ! = repeats disagree. Sampled rows, rich in hits. Any-hit rate of the full collection: about 4.3%.

SMILES	MITF act	AF4-AF9 inh	FGF22 binding	Wnt act	SMARCA2 act	esBAF inh
O=C(NC1CC(=O)c2sccc21)c1ccc(Cl)cc1Cl (stereo unspecified)	57.0	-2.8	-0.3	6.5	7.5	42.7*
Cc1ccc(C2=NN(S(=O)(=O)c3ccccc3)C(c3ccccc3O)C2)cc1 (stereo unspecified)	-1.1	10.6	43.6*	22.2	-2.7	/
COc1ccc(-n2sc3ccc(F)cc3c2=O)cc1	28.7	-23.6	0.1	8.3	5.4	7.9
Cc1cc(C(=O)N/N=C/c2cn(C)nc2C)c2ccccc2n1	4.7	7.7	0.1	0.6	-2.7	-8.2
CN(C)c1ccc(NC(=O)Nc2ccc3snnc3c2)cc1	65.2	/	/	/	3.3	68.7*
CNc1cccc(-c2cccc(O)c2)n1	/	-1.4	-0.3	4.5	-0.3	53.5*
O=C(Nc1ccc2c(c1)OCCO2)N1CCN(Cc2ccccc2)CC1	58.9	1.4	0.0	24.6	7.8	55.3*
CC1(C)CC(=O)C(N=Nc2cc(Cl)c(Cl)c(Cl)c2)=C(O)C1	-1.5	/	/	3.3	4.4	-5.1
CCOc1ccc2nc(SCC(=O)c3cccs3)sc2c1	/	/	/	49.7*	6.6	90.0*
CCN(CC)C(=S)SCC(=O)c1ccccc1	/	/	/	/	4.7	54.9*
Cc1cccc(-c2noc(CCC(=O)NCCc3ccccc3)n2)c1	-2.1	-0.3	-0.1	1.7	-1.3	-7.9
CCc1nnc(NC(=O)c2ccc(OCc3c(C)noc3C)c(OC)c2)s1	-12.8	-0.9	43.1*	0.0	1.9	5.2
CC(C)C(O)C1CCN(Cc2nc(-c3cccs3)no2)CC1 (stereo unspecified)	50.2	-0.8	0.3	8.0	0.0	58.0*
O=C(N[C@H]1CC[C@@H](CCn2cc(Cc3ccccc3)nn2)O[C@H]1CO)c1ccccn1	/	-1.1	-0.1	/	/	0.7
CCC(=O)N1C[C@H]2[C@@H](c3ccccc31)[C@H](CO)N2C(=O)Nc1ccccc1F	/	-0.3	-0.1	/	/	-2.5
C=C(C1=CCN(S(=O)C(C)(C)C)[C@H]1CCO)c1ccccc1 (stereo partly specified)	-6.6	2.2	-0.2	-2.9	-2.1	-3.7
CNC[C@@H]1Oc2ncc(-c3ccc(C)cc3)cc2C(=O)N([C@H](C)CO)C[C@@H]1C	/	5.6	0.0	/	/	-0.1
COc1cc(OC)cc(-c2c(-c3ccc(F)cc3)c3cc(-c4ccc(OC)nc4)ccc3n2C)c1	8.0	-0.3	-0.1	0.9	0.3	-5.2
CC(=O)Nc1cccc(Oc2nc(-c3ccccn3)nc3ccccc23)c1	/	-2.1	-0.3	17.5	5.6	/
CNC[C@@H]1Oc2ccc(NC(=O)c3ccncc3)cc2C(=O)N([C@H](C)CO)C[C@H]1C	/	-3.0	0.0	/	/	-2.5
CC(=O)Nc1ccc2nc(-c3cccn3C)[nH]c2c1	/	-4.5	0.1	8.2	4.1	51.2*
CC(=O)c1cccc(NC(=O)c2cnn3ccccc23)c1	/	-10.3	-0.1	16.6	1.2	19.7
CCCc1cc(C(=O)Nc2nccs2)cs1	95.0*	/	/	/	6.5	19.2
Cc1ccc2nc(SCC(=O)Nc3ccc(C(N)=O)cc3)[nH]c2c1	0.6	-1.9	43.2*	0.5	-4.9	/
COc1ccc(/C=N/Nc2nc3ccccc3s2)cc1O	2.5	2.9	1.2	23.1	-0.6	/
Cc1ccc(NC(=O)c2cc([N+](=O)[O-])ccc2N2CCOCC2)cc1S(=O)(=O)N1CCOCC1	11.1	5.7	0.1	-2.2	-2.1	-10.5
CC1=CC(C)(C)NC(=S)N1c1ccc([N+](=O)[O-])cc1	-10.7	-5.9	43.0*	-6.6	0.7	2.1
O=C(C[C@@H]1CC[C@@H](NS(=O)(=O)c2ccc(F)cc2)[C@H](CO)O1)NCc1ccncn1	/	-1.9	0.4	/	/	-4.0
Nc1c(C(=O)Nc2ccc3c(c2)OCCO3)nnn1CCc1ccccc1	12.4	-0.5	0.0	12.1	0.5	66.5*

Screening data as filed in PubChem BioAssay.
